PubChem BioAssay AID1159580 (chemical genetic matrix, 2015)
Values joined by “and” are separate entries in the source; they are usually repeats but may differ in a detail not shown here. Identical values can stand only once. About 2,000 (36%) of roughly 5,500 compounds were called active. About 18% were inconclusive and are not listed. Rule as the data show it: active = normalized growth mostly below about 0.91 (no sharp cut-off); inconclusive = no clear call, values can overlap the other calls; inactive = mostly above about 0.92. The list shows a part of the results.

Assay: chemical genetic growth profiling, strain panel (AID 1159580);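 also: tested at 20 µM; growth read once vehicle control cultures reached saturation at 30 °C; 1 = growth at the plate median or of vehicle wells; lower values mean less growth of the strain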
Conditions: S. cerevisiae deletion strains, growth OD

Measured: normalized growth

COc1ccccc1N1CCN(CCCNc2cc(=O)n(C)c(=O)n2C)CC1
inactive: locus YAL013W, strain DEP1, stronger effect = lower value 0.976 | locus YAL021C, strain ccr4, stronger effect = lower value 0.998 | locus YAL026C, strain drs2, stronger effect = lower value 1.02 | locus YAL030W, strain snc1, stronger effect = lower value 1.01 | locus YAL040C, strain CLN3, stronger effect = lower value 1 | locus YBL061C, strain skt5, stronger effect = lower value 1.01 | locus YBR009C, strain hhf1, stronger effect = lower value 1 | locus YBR021W, strain FUR4, stronger effect = lower value 1.05 | locus YBR023C, strain chs3, stronger effect = lower value 1.02 | locus YBR171W, strain sec66, stronger effect = lower value 1.02 | locus YBR229C, strain ROT2, stronger effect = lower value 0.952 | locus YBR231C, strain swc5, stronger effect = lower value 1.01 | locus YBR279W, strain paf1, stronger effect = lower value 1.01 | locus YCL011C, strain gbp2, stronger effect = lower value 1.01 | locus YCL016C, strain dcc1, stronger effect = lower value 1.01 | locus YCL029C, strain bik1, stronger effect = lower value 0.984 | locus YCL061C, strain MRC1 (second series), stronger effect = lower value 1 | locus YCL061C, strain MRC1, stronger effect = lower value 1.02 | locus YCL069W, strain vba3, stronger effect = lower value 1.02 | locus YCR088W, strain abp1, stronger effect = lower value 1.01 | locus YDL005C, strain med2, stronger effect = lower value 1.02 | locus YDL035C, strain GPR1, stronger effect = lower value 0.986 | locus YDL040C, strain nat1, stronger effect = lower value 0.994 | locus YDL074C, strain BRE1, stronger effect = lower value 0.961 | locus YDL101C, strain DUN1, stronger effect = lower value 0.959 | locus YDL134C, strain PPH21, stronger effect = lower value 0.984 | locus YDL185W, strain tfp1, stronger effect = lower value 0.961 | locus YDL192W, strain arf1, stronger effect = lower value 0.99 | locus YDR001C, strain nth1, stronger effect = lower value 1.01 | locus YDR069C, strain doa4, stronger effect = lower value 1.01 | locus YDR101C, strain arx1, stronger effect = lower value 0.994 | locus YDR137W, strain rgp1, stronger effect = lower value 1.03 | locus YDR150W, strain NUM1, stronger effect = lower value 0.968 and 1.01 | locus YDR159W, strain sac3, stronger effect = lower value 1 | locus YDR162C, strain NBP2, stronger effect = lower value 0.962 | locus YDR195W, strain ref2 1.01 | locus YDR297W, strain sur2, stronger effect = lower value 1.01 | locus YDR318W, strain mcm21, stronger effect = lower value 1.01 | locus YDR334W, strain swr1, stronger effect = lower value 1.02 | locus YDR335W, strain msn5, stronger effect = lower value 1.02 | locus YDR363W, strain ESC2, stronger effect = lower value 1 | locus YDR388W, stronger effect = lower value 0.998 | locus YDR392W, strain spt3, stronger effect = lower value 0.944 | locus YDR502C, strain sam2, stronger effect = lower value 1 | locus YEL003W, strain gim4, stronger effect = lower value 1.01 | locus YEL037C, strain rad23, stronger effect = lower value 1.01 | locus YEL061C, strain CIN8 (second series), stronger effect = lower value 1.01 | locus YEL061C, strain CIN8, stronger effect = lower value 0.986 | locus YER002W, strain NOP16, stronger effect = lower value 0.991 | locus YER015W, strain faa2, stronger effect = lower value 1.02 | locus YER016W, strain bim1, stronger effect = lower value 1.02 | locus YER110C, stronger effect = lower value 0.994 | locus YER111C, strain swi4, stronger effect = lower value 1 | locus YER155C, strain BEM2 (second series), stronger effect = lower value 1.02 | locus YER155C, strain BEM2, stronger effect = lower value 0.993 | locus YER167W, strain BCK2, stronger effect = lower value 0.98 | locus YFR010W, strain ubp6, stronger effect = lower value 1.02 | locus YGL078C, strain dbp3, stronger effect = lower value 0.99 | locus YGL086W, strain mad1, stronger effect = lower value 1.01 | locus YGL167C, strain pmr1, stronger effect = lower value 1.01 | locus YGL173C, strain kem1, stronger effect = lower value 1.01 | locus YGL227W, strain vid30, stronger effect = lower value 1.01 | locus YGL240W, strain doc1, stronger effect = lower value 0.996 | locus YGL248W, strain PDE1, stronger effect = lower value 0.974 | locus YGL253W, strain hxk2, stronger effect = lower value 1.01 | locus YGR078C, strain PAC10, stronger effect = lower value 0.981 and 0.985 | locus YGR135W, strain pre9, stronger effect = lower value 0.985 | locus YGR229C, strain SMI1, stronger effect = lower value 1.01 | locus YGR252W, strain gcn5, stronger effect = lower value 1.05 | locus YHR013C, strain ard1, stronger effect = lower value 1.01 | locus YHR027C, strain rpn1, stronger effect = lower value 1.01 | locus YHR030C, strain SLT2, stronger effect = lower value 0.983 | locus YHR079C, strain IRE1 (second series), stronger effect = lower value 1 | locus YHR094C, strain hxt1, stronger effect = lower value 0.992 | locus YHR129C, strain ARP1, stronger effect = lower value 0.988 | locus YHR142W, strain chs7, stronger effect = lower value 1.01 | locus YHR200W, strain rpn10, stronger effect = lower value 0.994 | locus YIL066C, strain RNR3, stronger effect = lower value 0.985 | locus YIL073C, strain SPO22, stronger effect = lower value 0.998 | locus YIL125W, strain kgd1, stronger effect = lower value 0.997 | locus YIR030C, strain dcg1, stronger effect = lower value 0.983 | locus YJL092W, strain hpr5, stronger effect = lower value 1.01 | locus YJL095W, strain BCK1 (second series), stronger effect = lower value 1.01 | locus YJL095W, strain BCK1, stronger effect = lower value 1 | locus YJL115W, strain asf1, stronger effect = lower value 1.03 | locus YJL129C, strain trk1, stronger effect = lower value 1.05 | locus YJL134W, strain LCB3, stronger effect = lower value 0.98 | locus YJL154C, strain vps35, stronger effect = lower value 1.02 | locus YJL164C, strain tpk1, stronger effect = lower value 1.01 | locus YJL166W, strain qcr8, stronger effect = lower value 1.01 | locus YJL168C, strain set2, stronger effect = lower value 0.998 | locus YJL187C, strain SWE1 (second series), stronger effect = lower value 0.978 | locus YJL187C, strain SWE1, stronger effect = lower value 1.01
